Assay results as given in PubChem BioAssay AID1159580 (chemical genetic matrix, 2015).
Values joined by “and” are separate entries in the source; they are usually repeats but may differ in a detail not shown here. Identical values can stand only once. Out of some 5,500 compounds screened, about 2,000 (36%) were called active. Another 18% or so got no clear call; they are omitted. No stated cut-off is given here; in the data, active means normalized growth mostly below about 0.91 (no sharp cut-off); inconclusive means no clear call, values can overlap the other calls; inactive means mostly above about 0.92. The list shows a part of the results.

Assay: chemical genetic growth profiling, strain panel (AID 1159580);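 further: tested at 20 µM; growth read once vehicle control cultures reached saturation at 30 °C; 1 = growth at the plate median or of vehicle wells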
Conditions: S. cerevisiae deletion strains, growth OD

Measured: normalized growth

O=C1NC(=O)C(=O)C(=O)N1
inactive: locus YAL013W, strain DEP1, stronger effect = lower value 1.01 | locus YAL021C, strain ccr4, stronger effect = lower value 1 | locus YAL026C, strain drs2, stronger effect = lower value 0.991 | locus YAL030W, strain snc1, stronger effect = lower value 0.989 | locus YBL061C, strain skt5, stronger effect = lower value 0.984 | locus YBR009C, strain hhf1, stronger effect = lower value 0.997 | locus YBR021W, strain FUR4, stronger effect = lower value 1.03 | locus YBR023C, strain chs3, stronger effect = lower value 0.997 | locus YBR171W, strain sec66, stronger effect = lower value 0.979 | locus YBR229C, strain ROT2, stronger effect = lower value 1.01 | locus YBR231C, strain swc5, stronger effect = lower value 0.986 | locus YBR279W, strain paf1, stronger effect = lower value 0.993 | locus YCL011C, strain gbp2, stronger effect = lower value 0.996 | locus YCL016C, strain dcc1, stronger effect = lower value 0.995 | locus YCL029C, strain bik1, stronger effect = lower value 0.984 | locus YCL061C, strain MRC1, stronger effect = lower value 0.988 | locus YCL069W, strain vba3, stronger effect = lower value 0.989 | locus YCR088W, strain abp1, stronger effect = lower value 0.984 | locus YDL005C, strain med2, stronger effect = lower value 0.984 | locus YDL035C, strain GPR1, stronger effect = lower value 1.03 | locus YDL040C, strain nat1, stronger effect = lower value 0.988 | locus YDL074C, strain BRE1, stronger effect = lower value 1.04 | locus YDL101C, strain DUN1, stronger effect = lower value 1.02 | locus YDL134C, strain PPH21, stronger effect = lower value 1.02 | locus YDL185W, strain tfp1, stronger effect = lower value 1 | locus YDL192W, strain arf1, stronger effect = lower value 0.998 | locus YDR001C, strain nth1, stronger effect = lower value 0.981 | locus YDR069C, strain doa4, stronger effect = lower value 0.998 | locus YDR101C, strain arx1, stronger effect = lower value 0.995 | locus YDR137W, strain rgp1, stronger effect = lower value 0.999 | locus YDR150W, strain NUM1, stronger effect = lower value 1.02 | locus YDR159W, strain sac3, stronger effect = lower value 0.986 | locus YDR162C, strain NBP2, stronger effect = lower value 1.02 | locus YDR195W, strain ref2 0.962 | locus YDR297W, strain sur2, stronger effect = lower value 0.999 | locus YDR318W, strain mcm21, stronger effect = lower value 0.993 | locus YDR334W, strain swr1, stronger effect = lower value 0.99 | locus YDR335W, strain msn5, stronger effect = lower value 0.995 | locus YDR388W, stronger effect = lower value 0.98 | locus YDR392W, strain spt3, stronger effect = lower value 0.979 | locus YDR502C, strain sam2, stronger effect = lower value 1.01 | locus YEL003W, strain gim4, stronger effect = lower value 0.989 | locus YEL037C, strain rad23, stronger effect = lower value 0.996 | locus YEL061C, strain CIN8 (second series), stronger effect = lower value 0.983 | locus YEL061C, strain CIN8, stronger effect = lower value 1.01 | locus YER015W, strain faa2, stronger effect = lower value 0.992 | locus YER016W, strain bim1, stronger effect = lower value 0.99 | locus YER110C, stronger effect = lower value 0.988 | locus YER111C, strain swi4, stronger effect = lower value 0.986 | locus YER155C, strain BEM2 (second series), stronger effect = lower value 0.98 | locus YER155C, strain BEM2, stronger effect = lower value 1.01 | locus YER167W, strain BCK2, stronger effect = lower value 1.03 | locus YFR010W, strain ubp6, stronger effect = lower value 0.974 | locus YGL078C, strain dbp3, stronger effect = lower value 0.985 | locus YGL086W, strain mad1, stronger effect = lower value 1.01 | locus YGL167C, strain pmr1, stronger effect = lower value 0.987 | locus YGL173C, strain kem1, stronger effect = lower value 0.969 | locus YGL227W, strain vid30, stronger effect = lower value 0.975 | locus YGL240W, strain doc1, stronger effect = lower value 0.99 | locus YGL248W, strain PDE1, stronger effect = lower value 1.02 | locus YGL253W, strain hxk2, stronger effect = lower value 0.993 | locus YGR078C, strain PAC10, stronger effect = lower value 1.02 | locus YGR135W, strain pre9, stronger effect = lower value 1 | locus YGR229C, strain SMI1, stronger effect = lower value 1.03 | locus YGR252W, strain gcn5, stronger effect = lower value 1.03 | locus YHR013C, strain ard1, stronger effect = lower value 0.991 | locus YHR027C, strain rpn1, stronger effect = lower value 0.984 | locus YHR030C, strain SLT2, stronger effect = lower value 1.01 and 0.971 | locus YHR079C, strain IRE1 (second series), stronger effect = lower value 0.991 | locus YHR079C, strain IRE1, stronger effect = lower value 0.971 | locus YHR094C, strain hxt1, stronger effect = lower value 0.994 | locus YHR129C, strain ARP1, stronger effect = lower value 1.01 | locus YHR142W, strain chs7, stronger effect = lower value 0.988 | locus YHR200W, strain rpn10, stronger effect = lower value 0.993 | locus YIL066C, strain RNR3, stronger effect = lower value 1.03 | locus YIL073C, strain SPO22, stronger effect = lower value 0.994 | locus YIL125W, strain kgd1, stronger effect = lower value 1 | locus YIR030C, strain dcg1, stronger effect = lower value 0.992 | locus YJL092W, strain hpr5, stronger effect = lower value 0.991 | locus YJL095W, strain BCK1 (second series), stronger effect = lower value 1 | locus YJL095W, strain BCK1, stronger effect = lower value 1.01 and 0.96 | locus YJL115W, strain asf1, stronger effect = lower value 0.978 | locus YJL129C, strain trk1, stronger effect = lower value 1 | locus YJL134W, strain LCB3, stronger effect = lower value 1.01 | locus YJL154C, strain vps35, stronger effect = lower value 0.985 | locus YJL164C, strain tpk1, stronger effect = lower value 1.01 | locus YJL166W, strain qcr8, stronger effect = lower value 1 | locus YJL168C, strain set2, stronger effect = lower value 0.988 | locus YJL187C, strain SWE1 (second series), stronger effect = lower value 1.01 | locus YJL187C, strain SWE1, stronger effect = lower value 0.989 | locus YJR043C, strain POL32, stronger effect = lower value 1 | locus YJR066W, strain TOR1, stronger effect = lower value 0.974
